A selection: hits, their analogues and other compounds. The true share with any hit is near 3.6%.
CF NFkB inh: inhibitors of cystic fibrosis induced NF-kB | KKLEB NF-kB-GFP reporter, PAF-induced, GFP fluorescence overnight | inhibition, % at 5 µM | 360,000 tested, 0.86% active;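 active means at least 50% inhibition at 5 µM, scaled per plate between neutral and stimulator controls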;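 further: PAF is a Pseudomonas aeruginosa culture filtrate used as stimulus; plate controls were PAF-stimulated DMSO wells for no effect and unstimulated DMSO wells for full effect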
KKLEB cytotox: reduces viability of KKLEB cystic fibrosis airway cells; 360,000 tested, 0.36% active; KKLEB CF airway cells viability, ATPlite luminescence, overnight; active compounds read low; cells stimulated with P. aeruginosa culture filtrate; activity change (cytotoxicity), % at 5 µM;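 active means corrected activity change at or below -50% at 5 µM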
Peg3 prom inh: inhibitors of Peg3 promoter | inhibition, % at 20 µM | 360,000 tested, 1.7% active | HeLa PEG-Prom luciferase reporter, luminescence, overnight;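 active means inhibition of at least 50% at 20 µM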
LGR2 antag: Drosophila LGR2 receptor signaling inhibition. HEK293 LGR2, CRE-luciferase, bursicon-stimulated, 4 h. inhibition, % at 9.99 µM. 380,000 tested, 0.35% active;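 active means drop in luminescence signal, shown as inhibition above about 50% in the replicate tests, limit read from the data, passing the limit was not always enough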;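 further: agonist challenge used bursicon conditioned medium at about half maximal strength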
HSP90 inh: inhibitors of HSP90 luciferase refolding in rabbit reticulocyte lysate; luciferase refolding luminescence, 3 h; inhibition, % at 5.6 µM; 290,000 tested, 0.91% active;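 active means inhibition above the screen-wide mean plus 3 SD, computed separately per campaign, cut at about 16% in these data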;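 further: 0% = DMSO wells and 100% = 60 µM geldanamycin wells; inhibitors lower the luminescence because luciferase stays unfolded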
Mdm2 MdmX PPI: human Mdm2/MdmX binding inhibition; SaOS-2 split-luciferase Mdm2/MdmX complementation, luminescence; inhibition, % at 8 µM; O15151+Q00987; 330,000 tested, 3% active;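 active means inhibition of at least 50% at 8 µM in the primary screen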
Mdm2 MdmX conf: human Mdm2/MdmX binding inhibition, confirmed | shares compounds with Mdm2 MdmX PPI | luminescent assay | inhibition, % at 8 µM | 10,000 tested, 55% active | AID 489028; in the data active means inhibition above about 40%
FLuc counter: full-length luciferase inhibition in Mdm2/MdmX counter-screen; shares compounds with Mdm2 MdmX PPI; SaOS-2 full-length luciferase counterscreen, luminescence; inhibition, % at 8 µM; 6,200 tested, 77% active; AID 504607;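 active means mean inhibition at 8 µM reaching about 37%, which flags the compound as non-specific, limit read from the data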;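 further: p53-null SaOS-2 cells with luciferase driven by a doxycycline-inducible promoter; compound on cells about two nights before reading with doxycycline added after day one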
* hit, by the source's call; nt = no result given.

SMILES	CF NFkB inh	KKLEB cytotox	Peg3 prom inh	LGR2 antag	HSP90 inh	Mdm2 MdmX PPI	Mdm2 MdmX conf	FLuc counter
CCCC#Cc1ccc([C@H]2[C@@H](CO)N3CCCCN(C(=O)Cc4ccccn4)C[C@@H]23)cc1	nt	nt	nt	-9	nt	nt	nt	nt
COc1ccc(C#Cc2ccc([C@H]3[C@@H](CO)N4CCCCN(C(=O)Cc5ccccc5)C[C@H]34)cc2)cc1	nt	nt	nt	-15	nt	nt	nt	nt
COc1cc(C)c(CNCCc2c[nH]c3ccccc23)cc1C	22	-9	95*	0	7	64*	33	nt
CC(C)[C@H]1C(=O)O[C@H](C(C)C)C(=O)N(C)[C@@H](C(C)C)C(=O)O[C@H](C(C)C)C(=O)N(C)[C@@H](C(C)C)C(=O)O[C@H](C(C)C)C(=O)N1C	33	1	33	nt	-3	95*	88*	49*
COC(=O)[C@H]1[C@H](CO)[C@H]2Cn3c(cccc3=O)[C@@H]1N2Cc1nccs1	nt	nt	nt	-2	nt	nt	nt	nt
CC(C)CC#Cc1ccc([C@H]2[C@@H](CO)N3CCCCN(C(=O)Cc4ccccn4)C[C@H]23)cc1	nt	nt	nt	-5	nt	nt	nt	nt
COC(=O)C1=C(c2cc3ccccc3s2)C[C@@H]2CC[C@H]1N2C(=O)N1CCOCC1	11	-8	18	-11	nt	55*	55*	55*
Cc1ccc(OC(=O)N(C)C[C@H]2OCc3ccccc3-c3c(n(C)c4ccccc34)C(=O)N([C@H](C)CO)C[C@@H]2C)cc1	nt	nt	nt	19	nt	nt	nt	nt
O=c1[nH]c(=S)[nH]c(O)c1N=Nc1ccc(SC(F)F)cc1	2	-5	-211	10	1	-23	nt	nt
Nc1ncnc2c1ccn2[C@@H]1O[C@H](CO)[C@@H](O)[C@H]1O	87*	-97*	100*	93*	nt	100*	100*	50*
C/C=C/c1ccc(C2[C@@H]3CN(Cc4cccnc4)C[C@H]2N3)cc1 (some centres undefined)	nt	nt	nt	-4	nt	nt	nt	nt
CCn1c(P(C)(=O)O)nc2ccccc21	-3	-3	-5	-15	3	-12	nt	nt
O=c1[nH]c(=S)[nH]c(O)c1N=Nc1ccc(S(=O)(=O)N2CCc3ccccc32)cc1	56*	-26	26	-18	4	58*	23	nt
COC(=O)C1=C(c2ccc(OCc3ccccc3)cc2)C[C@@H]2CC[C@H]1N2C(=O)NC1CCN(Cc2ccccc2)CC1	24	-18	86*	nt	nt	85*	54*	62*
CCn1c(NN=O)nc2ccccc21	-4	21	42	7	-3	77*	72*	21
S=C(NCCc1ccccc1)N1Cc2cc(Br)ccc2-n2nncc2C1	-17	8	12	8	nt	nt	nt	nt
CC(C)c1ccc(N2C(=O)NC(=O)/C(=C\c3cnc(-c4ccccc4)nc3)C2=O)cc1	9	2	-10	nt	2	20	nt	nt
COc1cccc(CNCCc2c[nH]c3ccccc23)c1	0	-4	-13	5	5	2	nt	nt
N#Cc1cccc(-c2ccc([C@@H]3[C@@H](CO)N4CCCCN(C(=O)Cc5cccnc5)C[C@H]34)cc2)c1	nt	nt	nt	-12	nt	nt	nt	nt
COC(=O)[C@@H]1[C@@H](CO)[C@@H]2Cn3c(ccc(C4=CCCCC4)c3=O)[C@H]1N2Cc1ccccc1OC	nt	nt	nt	-2	nt	nt	nt	nt
CCN1/C(=C\C=C\C2=[N+](CC)c3ccccc3C2(C)C)C(C)(C)c2ccccc21	-26	-36	97*	nt	6	97*	96*	7
CC(C)(C)c1nc(N2CCN(C(=O)c3ccco3)CC2)c2nnn(Cc3ccccc3Cl)c2n1	13	-4	2	3	0	57*	9	nt
CCCNC(=O)[C@H]1[C@H](CO)[C@H]2Cn3c(cccc3=O)[C@H]2N1C	nt	nt	nt	1	nt	nt	nt	nt
CCOC(=O)c1c(C)n(Cc2ccccc2)c2ccc(OCC(O)CNC(C)(C)C)cc12 (centres undefined)	19	-12	5	2	2	51*	26	nt
O=C(Cc1ccccc1)N1CCCCN2[C@@H](CO)[C@H](c3ccc(-c4ccccc4)cc3)[C@@H]2C1	nt	nt	nt	14	nt	nt	nt	nt
SMILES	CF NFkB inh	KKLEB cytotox	Peg3 prom inh	LGR2 antag	HSP90 inh	Mdm2 MdmX PPI	Mdm2 MdmX conf	FLuc counter
COc1ccc(C#Cc2ccc([C@H]3[C@H](CO)N4CCCCN(C(=O)Cc5cccnc5)C[C@@H]34)cc2)cc1	nt	nt	nt	-22	nt	nt	nt	nt
CC=Cc1ccc2n(c1=O)C[C@@H]1[C@@H](CO)[C@H](C(=O)N(C)C)[C@H]2N1C (mixture of isomers)	nt	nt	nt	-20	nt	nt	nt	nt
O=C(Cc1ccccn1)N1CCCCN2[C@H](CO)[C@H](c3ccc(C#Cc4ccccc4)cc3)[C@@H]2C1	nt	nt	nt	-3	nt	nt	nt	nt
N#Cc1cc2c(nc1SCC(=O)Nc1cc(Cl)ccc1Cl)C1CCN2CC1	10	-8	3	nt	7	84*	99*	21
Fc1ccc(C[n+]2c(-c3ccccc3)cc(-c3ccccc3)cc2-c2ccccc2)cc1	nt	nt	nt	14	nt	89*	69*	38*
CCOC(=O)[C@]12Cc3ccccc3[C@H]1N(C(C)C)C(=O)c1cc(OC)ccc12	nt	nt	nt	31	nt	nt	nt	nt
O=C(Cc1ccccn1)N1CCCCN2[C@H](CO)[C@@H](c3ccc(-c4ccccc4)cc3)[C@@H]2C1	nt	nt	nt	20	nt	nt	nt	nt
O=[N+]([O-])c1ccccc1-c1cc(-c2ccccc2)cc(-c2ccccc2)[n+]1Cc1ccccc1Cl	nt	nt	nt	40	nt	88*	69*	22
Cc1ccc(/C=C2\C(=O)NC(=S)N(c3ccc(F)cc3)C2=O)s1	-45	-1	107*	-23	3	80*	4	nt
Clc1ccc(C[n+]2c(-c3ccccc3)cc(-c3ccccc3)cc2-c2ccccc2)cc1	43	-32	88*	9	nt	90*	84*	19
COC(=O)[C@H]1[C@H](CO)[C@H]2Cn3c(ccc(C4=CCCCC4)c3=O)[C@@H]1N2Cc1cccnc1	nt	nt	nt	-3	nt	nt	nt	nt
C1=NCCc2c1[nH]c1ccccc21	20	-7	47	18	nt	52*	-54	nt
N#CC(C#N)=NNc1ccc(-n2ccc(C(F)(F)F)n2)cc1	79*	-46	21	78*	4	94*	73*	31
Oc1cc(Cl)ccc1Oc1ccc(Cl)cc1Cl	35	-4	40	nt	nt	66*	17	nt
COc1ccc(-c2ccc([C@@H]3[C@H]4CN(C(=O)Cc5ccccc5)CCCCN4[C@H]3CO)cc2)cc1	nt	nt	nt	-7	nt	nt	nt	nt
CCOC(=O)[C@]12Cc3cc(OC)ccc3[C@H]1N(Cc1ccccc1)C(=O)c1ccccc12	6	6	17	12	nt	nt	nt	nt
CC(C)c1ccc(N2C(=O)NC(=O)/C(=C\C=C\c3ccco3)C2=O)cc1	nt	nt	nt	-2	5	56*	22	nt
COC(=O)C1=C(c2ccc(-c3ccccc3)c(F)c2)C[C@@H]2CC[C@H]1N2C(=O)NC1CCCCC1	11	-3	-1	21	nt	69*	41*	64*

Screens as filed in PubChem BioAssay.
